# Compound activity from PubChem.
# KinaseGlo FLuc: blocks Kinase-Glo luciferase, a counter-screen artifact. hit rate 0.28% among 200,000. Potency, µM (doses to about 38.3 µM), for inactives: top-dose activity change, negative = inhibition, most hits filed as inhibitors. Kinase-Glo luciferase, ATP luminescence, 8 min; also: % is scaled to controls: 0 for no effect and ±100 for the full control effect; nearly all actives have a fitted effect of over 60% in size
#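 Substrate mix (final 50 mM imidazole pH 7.2, 50 mM KCl, 7 mM MgCl2, 10 uM ATP, 0.01% Tween 20, 0.05% BSA) plus pin-tool compound, then Kinase-Glo detection mix; 8 min ambient, luminescence read.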
# SMN2 splice enh: increases expression of the SMN2 splice variant. hit rate 2.8% among 210,000. HEK293 SMN2-luciferase splicing reporter, luminescence, 30-36 h. AID 1458. Potency, µM (titrated, usually from 46.1 µM), for inactives: at the top dose activity change, positive = activation, hits mostly activators; also: % of control where 0% means no effect; nearly all actives have a fitted effect of over 55% in size
#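 HEK293 cells carry an SMN2 minigene-luciferase reporter in which exon 7 inclusion puts luciferase in frame. Cells were seeded at 2000 cells/well, attached for 10-12 hours, then exposed to compounds for 30-36 hours at 37C before ONE-Glo luminescence.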
# ELG1 genotox: inducers of genotoxicity in HEK293T ELG1-luciferase cells; AID 504466; Potency, µM (top dose mostly 46 µM), inactives show top-dose activity change, positive = activation, usual class: activators; hit rate 1.3% among 330,000; HEK293T ELG1-luciferase reporter, luminescence, 16 h; also: % of control where 0% means no effect; nearly all actives have a fitted effect of over 60% in size
#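 Reporter readout depends on ELG1 protein level, which increases with genetic stress. After 16 hr compound exposure at 37 °C, luciferase activity was quantified using ONE-Glo.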
# NPC1 prom act: activators of NPC1 promoter; Potency, µM (doses to about 9.22 µM), without a hit: at the highest dose activation, usual class: activators; hit rate 2.4% among 320,000; Huh7 NPC1 promoter luciferase reporter, 24 h; AID 485313; also: % of control where 0% means no effect; nearly all actives have a fitted effect of over 60% in size
#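 Stably transfected Huh7 (NPC1 promoter→luciferase), 1500 cells/well in Opti-MEM + 10% FBS, 2 h settle, then compound 24 h at 37 °C. Luminescence after 10 min with Amplite reagent.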
# Rab9 prom act: Rab9 promoter activation. Huh7 Rab9 promoter-luciferase reporter, luminescence, 24 h. Potency, µM (titrated, usually from 9.22 µM), for the others: at the top dose activation, negative = inhibition, most hits filed as activators. hit rate 2.8% among 320,000; also: % of control where 0% means no effect; nearly all actives have a fitted effect of over 60% in size
#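 Promoter activation is measured as luciferase luminescence in Huh7 cells stably transfected with a Rab9 promoter–luciferase construct, following 24 h compound exposure at 37 °C and 10 min reagent incubation at ambient temperature.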
# FLuc modulator: counter-screen for miR-21 project: firefly luciferase inhibitors or activators; hit rate 6.9% among 360,000; AID 588342; Potency, µM (highest dose often 57.5 µM), without a hit: top-dose activity change, negative = inhibition, hits mostly inhibitors; purified FLuc, Km substrates, luminescence inhibition;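 also: plate controls were vehicle for no effect and reference inhibitor for full effect; nearly all actives have a fitted effect of over 55% in size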
# Target sequence (P08659 whole entry, looked up): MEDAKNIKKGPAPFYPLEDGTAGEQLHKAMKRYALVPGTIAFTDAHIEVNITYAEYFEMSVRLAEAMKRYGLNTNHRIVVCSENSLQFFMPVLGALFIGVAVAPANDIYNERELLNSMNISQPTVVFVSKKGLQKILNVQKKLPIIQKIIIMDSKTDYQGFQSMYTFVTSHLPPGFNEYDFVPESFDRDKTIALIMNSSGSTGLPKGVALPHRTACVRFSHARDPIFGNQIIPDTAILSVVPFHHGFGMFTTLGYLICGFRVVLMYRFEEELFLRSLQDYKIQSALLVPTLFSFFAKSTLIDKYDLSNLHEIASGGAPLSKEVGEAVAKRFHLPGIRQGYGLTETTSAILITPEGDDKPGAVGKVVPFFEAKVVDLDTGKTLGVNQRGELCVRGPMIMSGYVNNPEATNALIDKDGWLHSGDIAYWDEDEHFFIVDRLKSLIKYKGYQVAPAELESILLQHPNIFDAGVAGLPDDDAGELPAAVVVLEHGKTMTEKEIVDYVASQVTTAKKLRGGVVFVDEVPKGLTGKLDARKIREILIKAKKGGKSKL
#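 Purified P. pyralis luciferase (10nM final) with 10uM D-luciferin and 10uM ATP (Km levels) in 50mM Tris acetate pH 7.5, 10mM Mg acetate, 0.01% Tween-20, 0.05% BSA; qHTS 6-point titration, ~60 µM downward; luminescence read.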
# Numbers without * were called inactive; u = inconclusive; x = no result shown; [ ] = dose if it differs, or a comment. Sampled rows, rich in hits. Any-hit rate of the full collection: about 7.5%. Calls follow the shape of the dose curve; as a rule, active = well fitted curve in the direction sought with a large enough effect; inconclusive = small, poorly fitted or top-dose-only effect, or another doubt; inactive = no such curve, though single readings can be large; an effect the other way counts as inactive or inconclusive. Potency is read from the fitted curve at half-maximal effect.
SMILES,KinaseGlo FLuc,SMN2 splice enh,ELG1 genotox,NPC1 prom act,Rab9 prom act,FLuc modulator
CCOc1ccc(-c2nonc2NC(=O)c2oc3cc(C)ccc3c2C)cc1,x,-8.6%,x,x,x,-6.1%
CCS(=O)(=O)c1ccc(O)c(NC(=O)COc2ccc(Br)cc2)c1,4.0%,0.6%,-1.4%,0.5%,-4.1%,23.9µM*
Oc1ccccc1/C=N/N1CCN(c2ccccn2)CC1,x,x,u,u,2.82µM*,13.5µM*
N#Cc1ccccc1NC(=O)COC(=O)CCc1ccccc1,x,x,2.4%,-3.0%,-2.4%,-1.0%
CSCCC(NC(=O)COc1ccccc1)C(=O)N(C)Cc1ccc(Cl)cc1Cl (stereo unspecified),x,x,-2.9%,0.2%,-3.0%,1.5%
O=C(N/N=C/c1c(F)c(F)c(F)c(F)c1F)c1cc(-c2ccccc2)nc2ccccc12,x,x,-2.6%,0.9%,12.3%,-2.8%
S=C(NCCc1cccc(Cl)c1)NC1CCCCC1,x,x,u,3.55µM*,2.82µM*,19µM*
Cc1cc2ccccc2n1CCNC(=O)C1CCCCC1,3.5%,-56.4%,23.1µM*,-1.9%,1.9%,0.3%
COc1cc(OC)c(Nc2cc(C)nc3ncnn23)cc1Cl,x,17.9%,x,x,x,-0.6%
O=Nc1ccc(NOC(=O)c2ccccc2)cc1,10µM*,-38.2%,-2.9%,-3.5%,-3.0%,0.0953µM*
Cc1oc(C(=O)O)cc1COc1ccc2c3c(c(=O)oc2c1)CCC3,0.1%,-0.6%,u,12.2%,3.8%,u
O=C(NCc1ccccc1)NC1CCCCC1,11.5%,8.8%,u,26.4%,9.6%,-17.0%
O=C(/C=C/c1cccs1)Nc1ccc(Br)cn1,-2.6%,14.1µM*,9.2µM*,u,u,3.01µM*
O=C(Nc1nnc(C(F)(F)F)s1)c1ccc(Br)s1,-0.4%,u,11.4%,u,12.2%,8.49µM*
COCc1cc(O)c(O)c(O)c1-c1c(COC)cc(O)c(O)c1O,x,-8.6%,x,x,x,x
Cc1cccc(C)c1N=C1NN=C(c2ccccc2F)CS1,x,x,-4.9%,-2.7%,-3.6%,-25.9%
C=CCN1CCc2c(cc(O)c(O)c2Cl)C(c2cccc(C)c2)C1 (stereo unspecified),4.5%,12.5%,x,x,x,x
CC(=O)n1cc(/C=N/NC(=O)c2ccccc2Cl)c2ccccc21,x,x,8.3%,11.1%,9.9%,19µM*
CN1CCN(c2ccc(-c3ccnn3C(=O)Nc3ccccc3)cc2)CC1,-7.7%,10µM*,u,u,3.55µM*,16.9µM*
COc1ccc(/C=N\NC(=O)c2nn(C)cc2Cl)cc1CN1CCOCC1,-4.7%,-3.6%,2.1%,1.3%,0.3%,-9.6%
CCc1ccc(NC(=O)C(C)Sc2nnc(CN3CCCC3)o2)cc1 (stereo unspecified),x,x,-0.1%,-1.4%,-1.1%,x
O=c1cc(-c2ccc(O)cc2)oc2c1ccc1ccccc12,x,x,u,3.7%,11.3%,-11.9%
CCC(C)OC(=O)c1[nH]c2c(c1C)C(=O)CC(c1ccc(N(C)C)cc1)C2 (stereo unspecified),-3.7%,24.3%,u,u,3.16µM*,10.7µM*
COc1cccc2oc(-c3ccccc3)cc(=O)c12,15.8µM*,x,x,x,x,x
COc1ccc(-c2nc3c4ccccc4ccn3c2C=O)cc1,4.3%,-3.5%,3.2%,-3.2%,7.2%,-11.3%
SMILES,KinaseGlo FLuc,SMN2 splice enh,ELG1 genotox,NPC1 prom act,Rab9 prom act,FLuc modulator
Cc1cc(C(=O)N/N=C/c2c(C)[nH]n(-c3ccccc3)c2=O)n[nH]1,x,x,1.5%,0.0%,-2.3%,5.36µM*
O=C(Cc1cccc2ccccc12)Nc1cccnc1,-4.2%,-16.4%,8.5%,-2.9%,-4.2%,3.7%
COc1cccc(C(=O)CC2(O)C(=O)Nc3ccc(Cl)cc32)c1 (stereo unspecified),x,-14.3%,x,x,x,2.7%
CCOc1ccc(CNC(=O)c2ccc3c(c2)nc2n3CCCCC2)cc1,x,x,x,x,x,12µM*
COc1ccc2oc(C(=O)Nc3ccccn3)c(C)c2c1,x,x,u,u,3.98µM*,0.601µM*
O=C(OCc1c(F)cccc1Cl)c1cnc(Cl)c(Cl)c1,x,x,5.3%,1.8%,-0.7%,-0.4%
CCCCNc1c(CN)cnc2cc(Cl)ccc12,-3.6%[7.66 µM],-15.9%[9.22 µM],x,x,x,x
Cc1ccc(-c2cc(C(=O)Nc3ccc(S(=O)(=O)Nc4ncccn4)cc3)[nH]n2)c(O)c1C,x,x,2.9%,-1.8%,2.4%,4.78µM*
CCc1ccc(/C=c2\s/c(=C\C(=O)C(C)(C)C)[nH]c2=O)cc1,-2.2%,9.8%,-12.7%,12.1%,-4.3%,u
COc1ccccc1OCC(=O)Nc1nc2c(s1)CCCC2,x,x,-0.4%,21.3%,21.7%,-15.3%
O=C(NC1=NCCS1)c1ccc(-c2ccc(Cl)cc2)o1,-3.3%,12.6µM*,2.06µM*,2µM*,2µM*,1.9µM*
Cc1ccc(OCC(=O)c2cc(C)n(C3CC3)c2C)c([N+](=O)[O-])n1,-0.8%,-7.6%,12.4%,14.1%,1.8%,-18.0%
Nc1nnc(/C=C/c2ccccc2)s1,-7.8%,x,u,u,u,23.9µM*
Cc1ccc(C(=O)Nc2ncc(Cc3ccc(F)cc3)s2)o1,-8.8%,11.2µM*,u,2.51µM*,2.82µM*,2.69µM*
O=C(Nc1ccccc1Br)N1CCN2CCCCC2C1 (stereo unspecified),x,x,x,x,x,5.0%
Cc1ccc(C(=O)NN=CC(=O)c2ccccc2)c(C)c1,x,x,2.31µM*,x,x,x
Oc1ccccc1-c1nnc(-c2ccc(C(F)(F)F)cc2)o1,-7.3%,4.5%,u,6.7%,6.1%,u
O=C(CCc1nnc(C2CCCCC2)o1)N1CCN(c2ccccc2F)CC1,x,x,u,2.51µM*,3.55µM*,12µM*
COc1ccc(NC(=O)C2CCCN(c3ncnc4c3nc3n4CCCCC3)C2)c(OC)c1 (stereo unspecified),x,x,x,x,x,-1.5%
CCOC(=O)c1c(C)n(OCc2ccccc2)c2ccc3c(no[n+]3[O-])c12,-0.9%,-0.1%,3.7%,-1.7%,-4.6%,1.0%
O=C(N/N=C\C=C\c1ccc2c(c1)OCO2)c1ccc(F)cc1,0.6%,-12.9%,-3.9%,9.2%,1.9%,u
